TGFb inhibitor = qHTS for Inhibitors of TGF-b; HepG2 CAGA-GFP TGF-b/SMAD3 reporter, GFP fluorescence, 18 h; TGF-beta stimulated, 500 pg/mL final; Potency, µM (highest dose often 46.1 µM), for the others: top-dose activity, negative = inhibition, usual class: inhibitors; hit rate 1.2% among 410,000; AID 588855, 2011; note: % is set by controls: 0 for no effect and ±100 for the full control effect; nearly all actives have a fitted effect of over 65% in size
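Per well, imaged GFP fluorescence of HEPG2 CAGA-GFP cells gives the signal; cells get compound, then TGF-beta (500 pg/mL final), 18 h at 37 degrees C; %Activity versus -TGF-beta and +DMSO controls.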
ATXN2 expr inh = Primary qHTS for Inhibitors of ATXN expression; Potency, µM (doses to about 57 µM), without a hit: at the highest dose activity change, negative = inhibition, hits mostly inhibitors; AID 1745845, 2022; hit rate 0.72% among 360,000; HEK-293 ATXN2-luciferase reporter, luminescence, 24 h; note: % is set by controls: 0 for no effect and ±100 for the full control effect; nearly all actives have a fitted effect of over 55% in size
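ATXN2-luciferase reporter cells (luciferase flanked by upstream and downstream ATXN2 gene portions) were treated 24 h at 37 °C with compounds at up to 57 uM. SteadyGlo luminescence gave expression; GF-AFC fluorescence gave viability.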
HT1080 IDH1KD tx = qHTS for induction of synthetic lethality in tumor cells producing 2HG: qHTS for the HT-1080-IDH1KD cell line; hit rate 2% among 360,000; Potency, µM (highest dose often 46.1 µM), for the others: top-dose activity, negative = toxicity, usual class: cytotoxic; HT-1080 IDH1 knockdown viability, ATP luminescence, 48 h;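 note: 0% = DMSO wells and -100% = cell-free medium wells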
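After a 2 h attachment period, IDH1KD HT-1080 cells took pin-transferred compound for 48 h at 37 °C; ATP-based luminescence after 10 min room-temperature reagent incubation reported viability.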
HepG2 tox = qHTS for Inhibitors of TGF-b: Cytotox Counterscreen. Potency, µM (titrated, usually from 46.1 µM), for the others: at the highest dose activity change, negative = cytotoxicity, usual class: cytotoxic. hit rate 0.76% among 410,000. HepG2 CAGA-GFP viability, ATP luminescence, 18 h. AID 588856, 2011
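CellTiter-Glo luminescence gave cytotoxicity after 18 hours at 37 degrees C. The cells were HepG2 CAGA-GFP in 1% FBS DMEM, stimulated with 500 pg/mL TGF-beta after compound addition. %Activity was normalised to no-cell wells (complete cell-killing) and DMSO (no toxicity), and curves were fitted and classified.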
ATXN viability = Viability Counterscreen for Primary qHTS for Inhibitors of ATXN expression; AID 651635, 2014; Potency, µM (titrated, usually from 56.7 µM), actives largely listed as cytotoxic; hit rate 0.49% among 400,000; S2 cells (HEK-293 line with an ATXN2-luciferase reporter) viability, CellTiter-Fluor protease fluorescence, 24 h; note: nearly all actives have a fitted effect of over 40% in size
HT1080-NT tox = qHTS for induction of synthetic lethality in tumor cells producing 2HG: qHTS for the HT-1080-NT fibrosarcoma cell line. Potency, µM (titrated, usually from 46.1 µM), for inactives: at the highest dose activity, negative = less viability, hits mostly cytotoxic. HT-1080-NT fibrosarcoma viability, CellTiter-Glo ATP luminescence, 48 h. hit rate 1.6% among 360,000. AID 686970, 2013;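 note: NT is the 2HG producing partner of a matched IDH1 knockdown line; 0% = DMSO-treated cells and -100% = media-only wells without cells; nearly all actives have a fitted effect of over 55% in size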
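A 48-hour cytotoxicity screen used HT-1080-NT cells plated 2 hours before compound delivery. ATP-based CellTiter-Glo luminescence measured viability, normalized to DMSO and no-cell controls.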
* marks the source's active call; other numbers are inactive results; i = inactive; u = inconclusive; x = no result given; ! = a repeat was not active; [ ] = remark or other dose. Only some compounds are listed: those with a hit (about 3.8% of all), similar ones and a draw of the others. Calls come from the whole dose curve; as a rule, active = well fitted curve in the direction sought with a large enough effect; inconclusive = small, poorly fitted or top-dose-only effect, or another doubt; inactive = no such curve, though single readings can be large; an effect the other way counts as inactive or inconclusive. Potency is the fitted concentration of half-maximal effect.

SMILES | TGFb inhibitor | ATXN2 expr inh | HT1080 IDH1KD tx | HepG2 tox | ATXN viability | HT1080-NT tox
Cc1ccc(OCC(=O)NCC(=O)OCc2cc(=O)n3nc(CC(C)C)sc3n2)cc1 | -8% | 0% | x | -26% | i | x
O=C(COc1ccccc1C(=O)Nc1ccccc1)Nc1ccccc1Br | -25% | x | x | -5% | x | x
O=C(NCCc1ccccn1)C1CC12CCN(C(=O)c1ccccc1Cl)CC2 (stereo not drawn) | x | x | x | x | i | x
CCN(CC)S(=O)(=O)c1ccc(C(=O)Nc2cccc(C)c2)cc1 | 43% | 27% | -3% | 8% | i | -15%
COc1ccc(C(CNC(=O)c2ccc(-c3ccccc3Cl)o2)N2CCOCC2)cc1 (stereo not drawn) | -2% | -1% | 0% | 0% | i | 1%
COc1cc(-c2nc3nc[nH]n3c2Nc2ccc(C(C)C)cc2)ccc1O | -6% | x | x | -8% | x | x
COc1ccc(C(=O)N2C=Cc3ccccc3C2C#N)cc1 (stereo not drawn) | 1% | x | -2% | -6% | i | 3%
O=S(=O)(Cc1ccccc1)NCc1cccnc1 | u | 0% | 0% | -2% | i | 7%[9.24 µM]
Cc1cc(-c2csc3nc[nH]c(=S)c23)cc(C)c1C | u | u | 15µM* | 10% | u | 16µM*
CC(C)(C)NCC(O)(c1ccc(Cl)cc1)c1ccc(Cl)cc1 | u | u | 15µM* | -47% | u | 13µM*
CCOc1ccc2nc3cc(N=Nc4ccc(N)nc4N)ccc3c(N)c2c1 | u | u | 19% | 14µM* | x | 8%
COc1ccccc1N(C(=O)c1snc(C(N)=O)c1N)C(C(=O)NCc1ccccc1)c1ccc(O)cc1 (stereo not drawn) | -27% | 1% | -17% | -2% | i | -18%
COc1ccc(S(=O)(=O)N2N=C(C)Oc3ccccc3C2=O)cc1 | -4% | -10% | 3.3µM* | 2% | u | 2.9µM*
Cc1c(CN2CCC(CO)(Cc3cccc(C(F)(F)F)c3)CC2)c2ccccc2n1C | u | 35µM* | u | 25µM* | x | -13%
CCOC(=O)c1ccc(N2C(=O)c3n[nH]c(-c4ccco4)c3C2c2ccc(OC)cc2OC)cc1 (stereo not drawn) | 16µM* | u | x | -46% | u | x
Oc1ccc(CN2CCN(c3ccccc3)CC2)c2cccnc12 | u | u | 0.71µM* | -35% | i | 1.1µM*
COCCNC(=O)C(=O)Nc1ccc2c(c1)N(S(=O)(=O)c1cccs1)CCC2 | -11% | -18% | 6.5µM* | -20% | u | u
Cc1ccc(NC2=C(c3ccc(C(F)(F)F)cc3)C(=O)c3ccccc32)cc1C | 0% | 62% | x | 13µM* | i | x
OCC[N+]1(CCc2ccccc2)CCOCC1 | -18% | x | x | -26% | x | x
COc1ccc(C2c3[nH]c4ccccc4c3C[C@H]3C(=O)N(C4CCN(Cc5ccccc5)CC4)CC(=O)N23)cc1OC (stereo partly drawn) | u | -27% | -27% | -18% | i | u
OC(c1ccccc1)(c1nc(-c2ccccc2)cs1)C(F)(F)F (stereo not drawn) | u | 0% | u | -109% | u | 21µM*
Cc1nc(-c2ccc(NC(=O)c3ccco3)cc2)cs1 | -13% | 4µM* | u | -63% | i | u
O=C(O)c1ccc(N/N=C/C2=C(N3CCOCC3)C(=C\c3ccccc3)/CC2)cc1 | u | 9% | 15µM* | -39% | i | 15µM*
COC1=CC(=O)C(OC)=C(OC)C1=O | u | u | u | -112% | 25µM* | -8%
O=C1[C@@H](Oc2ccccc2)[C@@H](c2ccccc2)N1c1ccccc1 | 7% | -9% | 6% | -2% | i | 3%
SMILES | TGFb inhibitor | ATXN2 expr inh | HT1080 IDH1KD tx | HepG2 tox | ATXN viability | HT1080-NT tox
CCOC(=O)N1C(=O)[C@](c2ccc(Cl)cc2)(C(C)C)N1C(=O)OCC | u | u | -30% | 10µM* | u | -20%
CCNC(=O)Nc1ccc(Oc2ncnc(N)c2C=NOC)cc1Cl | x | -29% | x | x | x | x
COC(=O)c1ccc2nc(-c3cccc(Br)c3)c(Cc3ccccc3OC)n2c1 | x | 8% | 12µM* | x | i | 10%
CC(C)Oc1ccc(F)cc1-c1cc(C(=O)Nc2ccc(C(C)(C)C)cc2)[nH]n1 | u | -20% | 18µM* | -79% | u | 23µM*
Cc1cc(C)n(-c2nc(NCc3cccnc3)c3c4c(sc3n2)COC(C)(C)C4)n1 | u | 14% | 23µM* | -39% | i | u
COc1cccc(C(=O)Nc2cccc(-c3nc4ncccn4c3C)c2)c1 | -2% | x | x | -2% | x | x
c1ccc(C2C3=C(CCCC3)Nc3ncnn32)cc1 (stereo not drawn) | 0% | -7% | -9% | -5% | i | 8%
Cc1ccc(-c2noc(CCCC(=O)Nc3cccnc3)n2)cc1 | 7% | u | 23µM* | -27% | u | -1%
COc1ccc(Nc2oc(COc3ccccc3OC)nc2C#N)cc1 | -15% | 10µM* | -4% | -2% | i | -9%
CCOC(=O)c1ccc(NC(=O)Cn2nc(C)c3ccccc3c2=O)cc1 | -10% | 11% | 0% | 3% | i | -2%
CC(C)C(C(=O)Nc1nccs1)c1ccc(Cl)cc1 (stereo not drawn) | u | -30% | 10µM* | -12% | i | u
Cc1oc(-c2cccc(Cl)c2)nc1CN1CCC(C(=O)NCCc2ccc(Cl)cc2)CC1 | -1% | 1% | x | -16% | i | x
COc1cccc(Nc2nc(C(N)C3CCCCC3)cs2)n1 (stereo not drawn) | u | 0% | 16µM* | 16µM* | x | u
CC(C)(C)NC(=O)C(c1ccc(-c2ccccc2)cc1)n1c(=O)c(-c2cc3ccccc3[nH]2)nc2ccccc21 (stereo not drawn) | x | x | -16% | x | x | 2%
COc1ccc(C2=Nc3ccc(OC(F)(F)F)cc3NC(c3cccnc3)=N2)cc1 | 19% | 0% | x | -17% | u | x
NC(=O)c1cc2c3ccccc3ccn2c1-c1ccccc1 | u | x | u | -69% | u | 1.6µM*
Cc1ccc(-c2nn(-c3ccccc3)cc2C=O)o1 | -7% | 5% | 18µM* | -11% | i | u
CC(O)(c1ccc(F)c(F)c1)c1nc(-c2cnc3ccccc3c2)cs1 (stereo not drawn) | 16µM* | -27% | u | -29% | i | u
O/N=C/c1ccc2cccc(OCc3ccccc3)c2n1 | -22% | -3% | -2% | -9% | i | -4%
CCCN(C(=O)Cn1nc(Cc2cccnc2)c2ccccc2c1=O)c1ccc(C(C)C)cc1 | 20µM* | x | x | 13µM* | x | x
